# A selection: hits, their analogues and other compounds. The true share with any hit is near 10%.
# NIH3T3 tox: Cytotoxic Profiling in NIH 3T3 Cell Line of Diverse Libraries Using Quantitative High-Throughput Screening | Potency, µM (highest dose often 96.7 µM), inactives show top-dose activity change, negative = cytotoxicity, hits mostly inhibitors | NIH 3T3 viability, CellTiter-Glo ATP luminescence, 48-72 h | actives 4.3% (n = 94,000) | AID 1345082, 2018; further: nearly all actives have a fitted effect of over 55% in size
#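 ATP-dependent luminescence (CellTiter-Glo) served as the viability signal for NIH 3T3 cells treated with compound for 48 or 72 hr at 37 °C.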
# hNpr1 antagonist: Natriuretic polypeptide receptor (hNpr1) antagonism - Primary qHTS; HEK293 hNpr1 GloSensor cGMP, ANP-stimulated luminescence; Potency, µM (doses to about 46.3 µM), for the others: at the highest dose activity change, negative = inhibition, most hits filed as inhibitors; actives 1.6% (n = 76,000); Atrial natriuretic peptide receptor 1 (Homo sapiens), P16066; calls by dose curve; further: nearly all actives have a fitted effect of over 60% in size
# Target sequence (P16066 whole entry, looked up): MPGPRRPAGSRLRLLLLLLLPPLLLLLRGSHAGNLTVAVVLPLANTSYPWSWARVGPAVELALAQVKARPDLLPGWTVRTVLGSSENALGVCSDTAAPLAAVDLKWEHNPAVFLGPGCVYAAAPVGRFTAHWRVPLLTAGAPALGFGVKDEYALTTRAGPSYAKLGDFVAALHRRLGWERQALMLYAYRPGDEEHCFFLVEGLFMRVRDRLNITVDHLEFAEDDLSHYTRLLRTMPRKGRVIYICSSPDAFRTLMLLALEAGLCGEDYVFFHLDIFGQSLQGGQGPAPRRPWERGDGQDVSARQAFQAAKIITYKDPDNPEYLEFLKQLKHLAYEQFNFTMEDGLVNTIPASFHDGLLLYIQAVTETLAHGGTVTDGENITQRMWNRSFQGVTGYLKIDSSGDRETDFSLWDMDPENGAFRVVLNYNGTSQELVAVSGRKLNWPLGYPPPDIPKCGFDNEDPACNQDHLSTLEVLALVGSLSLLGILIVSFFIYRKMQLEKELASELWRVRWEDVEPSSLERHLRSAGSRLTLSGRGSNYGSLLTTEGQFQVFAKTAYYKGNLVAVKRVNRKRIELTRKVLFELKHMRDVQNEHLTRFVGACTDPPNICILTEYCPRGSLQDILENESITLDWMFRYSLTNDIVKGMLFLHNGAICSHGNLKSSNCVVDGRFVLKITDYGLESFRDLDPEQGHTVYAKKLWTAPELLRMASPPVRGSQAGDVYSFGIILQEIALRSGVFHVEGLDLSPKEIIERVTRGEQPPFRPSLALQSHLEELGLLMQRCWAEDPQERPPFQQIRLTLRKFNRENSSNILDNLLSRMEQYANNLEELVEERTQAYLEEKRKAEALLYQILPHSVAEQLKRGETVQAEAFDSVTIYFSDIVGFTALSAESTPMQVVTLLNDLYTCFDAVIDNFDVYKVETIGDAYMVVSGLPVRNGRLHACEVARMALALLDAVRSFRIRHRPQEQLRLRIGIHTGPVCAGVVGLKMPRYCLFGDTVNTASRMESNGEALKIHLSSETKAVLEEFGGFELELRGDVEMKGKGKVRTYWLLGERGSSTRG
#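 HEK293 cells stably expressing human Npr1 and cGMP GloSensor pGS-40F, loaded 2 h with 2% GloSensor reagent, given compound 30 min at room temperature. Luminescence read before and 20 min after 0.1 nM hNppA.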
# GPT2 inh: Primary qHTS assay for inhibitors of Glutamate pyruvate transaminase 2 (GPT2); Alanine aminotransferase 2 (Homo sapiens), Q8TD30; Recombinant GPT2, coupled pyruvate oxidase/HRP Amplex Red fluorescence; Potency, µM (titrated, usually from 57.7 µM), inactives show at the highest dose activity change, negative = inhibition, usual class: inhibitors; actives 0.25% (n = 100,000); AID 1671188, 2021; further: nearly all actives have a fitted effect of over 60% in size
#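 Fluorescence read-out: pyruvate from GPT2 turnover coupled to pyruvate oxidase, HRP and Amplex Red (0.2mM ThPP, 0.2U/mL PO and HRP, 50uM Amplex final). Substrates 250uM a-KG, 2mM L-alanine; enzyme 10ng/uL; 30 min RT.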
# HEK cytotox: Cytotoxic Profiling in HEK 293 Cell Line of Diverse Libraries Using Quantitative High-Throughput Screening | Potency, µM (doses to about 115 µM), inactives show at the top dose activity change, negative = cytotoxicity, usual class: inhibitors | AID 1345083, 2018 | HEK 293 viability, ATP luminescence (CellTiter-Glo), 48-72 h | actives 6.6% (n = 94,000); further: nearly all actives have a fitted effect of over 60% in size
#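 Pintool-delivered compounds were incubated with HEK 293 cells (250 cells/well) at 37 degree Celsius for 48 or 72 hr. ATP-dependent luminescence (CellTiter-Glo) then reported remaining viable cells.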
# FLuc inh: Firefly luciferase inhibition profiling of diverse chemical library using quantitative high-throughput screening. Luciferin 4-monooxygenase (Photinus pyralis), P08659. actives 2.5% (n = 76,000). purified P. pyralis luciferase, luminescence, biochemical. Potency, µM (series often up to 115 µM), most hits filed as inhibitors; further: nearly all actives have a fitted effect of over 65% in size
#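 FLuc 10nM, D-luciferin 10uM, ATP 10uM, Mg acetate 10mM, Tris acetate pH 7.5, Tween/BSA; cpd qHTS; enzyme added last; CCD luminescence.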
# * = called active by the depositor; i = inactive; ? = inconclusive; · = no result given; [ ] = remark or other dose. Unless noted, the call rests on the fitted dose curve; in most records, active means well fitted curve in the direction sought with a large enough effect; inconclusive means small, poorly fitted or top-dose-only effect, or another doubt; inactive means no such curve, though single readings can be large; an effect the other way counts as inactive or inconclusive. On the % scale 0 is the no-effect control and ±100 the full control effect; potency means the concentration at half of the fitted maximal effect.
SMILES,NIH3T3 tox,hNpr1 antagonist,GPT2 inh,HEK cytotox,FLuc inh
O=C(C1CCOCC1)N1CC(Oc2ccc(-c3nc(-c4ccccc4)no3)cc2)C1,-15%,?,i,?,?
COCCN1C(=O)[C@@H]2C[C@@H](CN2C2CCCC2)Oc2ccccc21,-30%[138 µM],-12%[70.6 µM],4%[88.5 µM],?,i
Cc1ccc(-c2cn3c(n2)CO[C@@H](CNC(=O)C2CCCC2)C3)cc1,-31%[138 µM],-12%[70.6 µM],0%[88.5 µM],?,i
CCn1ccnc1C1CCN(C(=O)CC2COCCN2)CC1 (centres undefined),-7%,4%,-12%,-34%,i
O=C(N1CCOCC1)N1CCC2(CC1)CC(c1cccc(C(F)(F)F)c1)=NO2,-28%,·,·,?,·
O=C(COc1ccccc1)N1CCC(Cc2nc(-c3ccncc3)n[nH]2)CC1,-30%,2%,?,-5%,i
N#Cc1cccc(NC(=O)COc2ccc(-c3nnc4n3CCCC4)cc2)c1,i,-11%,-4%,-1%,i
CCNC(=O)N1CCCCC1c1nc(CCOCC2CCCC2)no1 (centres undefined),-9%,·,?,1%,·
O=C1NC(=NC2CCCCC2)C2(CCN(Cc3cccnc3)CC2)N1c1cc(F)cc(F)c1,28µM*,·,-8%,i,·
Cc1ccc(C(=O)N2CCCc3nc(C)nc(-c4ccc(O)cc4)c3C2)cc1,?,-1%,i,?,i
Cc1noc(C)c1-c1cc2cc(CO)oc2c(NCC2CCOCC2)n1,22µM*,-12%[70.6 µM],-34%[88.5 µM],?,i
CCN(CC)Cc1cnc2c(C(=O)NC(C)CO)cnn2c1 (centres undefined),-19%,1%,-7%,3%,i
O=C(OCc1ccccc1)N1CCC(Oc2cnc3c(ccn3-c3cncnc3)c2)CC1,?,?,-4%[88.5 µM],79µM*,i
COCCN(C)C(=O)c1cn2cc(-c3cccc(Cl)c3)n(CC3CC3)c(=O)c2n1,?,0%,-5%,-20%,i
OCC1(CCc2ccccc2)CCNCC1,i,-1%,i,i,i
CC(=O)c1c(C)nn(CC(=O)NC(C)c2cnn(-c3ccccc3C)c2C)c1C (centres undefined),-2%,-11%,2%[11.5 µM],?,i
Cc1noc(C)c1-c1cc2c(cc(C)n2C)c(N2CCN(Cc3ccccc3)CC2)n1,45µM*,0%[70.6 µM],-1%[88.5 µM],?,i
CCOC(=O)c1ccc(NC2CCCCC2)c(N)c1,·,·,3.5µM*,·,·
COC(=O)[C@@H]1Cc2ncn(C)c2CN1S(=O)(=O)c1ccc2ccccc2c1,79µM*,0%[70.6 µM],i,-7%[172 µM],i
Cc1ccccc1C(=O)N1CCC(N2C(=O)c3c(c(C)nn3-c3ccccc3)C2C)C1 (centres undefined),?,·,·,45µM*,·
O=C(NC1CCN(C(=O)c2ccc(-c3cncnc3)cc2)CC1)c1ccccc1,-27%,·,-1%,-16%,·
Cc1ccc(Cn2cc(-c3ccncc3)cc2C(=O)NCc2ccc(N(C)C)cc2)cc1,?,0%,-9%,45µM*,i
Cc1ccc(C(CC(=O)N2CCCCC2)c2cn(C)c3ccccc23)cc1 (centres undefined),?,-18%,-5%,50µM*,i
O=S(=O)(NCC1CCOCC1)c1cccnc1,-11%,-2%,-10%,-21%,i
O=S(=O)(NCCc1noc(-c2ccccc2)n1)c1cccs1,?,-22%,1%,?,i
SMILES,NIH3T3 tox,hNpr1 antagonist,GPT2 inh,HEK cytotox,FLuc inh
C[C@@H](Nc1ccc(-c2nc(CCCc3ccccc3)no2)cn1)C(N)=O,-8%,8%,4%,-6%,i
CCN1c2cc(C(=O)Nc3ccc(C)c(F)c3)ccc2C(=O)N2CCCCCC21 (centres undefined),40µM*,0%,3%,?,i
CC(=O)Nc1ccc(C(=O)N2CCC3(CC2)N=C(c2ccccc2)NO3)cc1,0%,0%,4%,-1%,35µM*
COC(=O)N1CCN(Cc2ccccc2-c2ccccc2F)CC1,?,·,-13%,?,·
COc1cc2c(cc1-c1cccc(C(F)(F)F)c1)OCC(C)(C)CC2CO (centres undefined),28µM*,·,·,32µM*,·
Cc1nn(-c2ccccc2)c2c1C(C)N(C1CCCN(C(=O)C3CC3)C1)C2=O (centres undefined),-11%,·,·,-2%,·
Cn1ccc2c(C(=O)NCc3cccnc3)nc(-c3ccc([S+](C)(=O)[O-])cc3)cc21,?,2%[70.6 µM],0%[88.5 µM],?,i
CC(=O)NC1(C)CCN(Cc2ccc(-c3ccccc3Oc3ccccc3)cc2)C1 (centres undefined),40µM*,-4%[70.6 µM],2%[88.5 µM],56µM*,i
COc1ccc(-c2ccc(C(=O)Nc3ccccc3Cl)cc2)nn1,-27%[138 µM],·,·,?,·
Oc1ccc(O)cc1,·,·,i,·,·
CN1CC(=O)N(c2ccccc2F)Cc2c1ncnc2N1CCc2ccccc2C1,?,3%,i,?,i
O=C1Nc2ccc(-c3cccc(C(F)(F)F)c3)cc2C(=O)N2CCN(C(=O)C3CCNCC3)C[C@H]12,-21%,4%,-3%,-14%,i
Cc1ccc(-c2noc([C@@H]3C[C@@H](O)CN3Cc3nc4ccccc4n3C)n2)cc1F,-28%[174 µM],-3%[70.6 µM],2%[88.5 µM],-7%[172 µM],i
COc1ccc(C2=NOC3(CCN([S+](=O)([O-])c4ccccc4)C3)C2)cc1 (centres undefined),?,-15%,-12%,45µM*,?
CN(Cc1ccccc1)C(=O)C1CCN(c2cc(C3CC(O)C3)ncn2)CC1 (centres undefined),-38%,13µM*,-3%,?,i
Cn1cc(-c2cc(-c3ccncc3)c3cncn3c2)cn1,40µM*,-4%[70.6 µM],?,?,i
O=C(O)C[C@@H]1CCN(C(=O)NC2CCCCC2)C[C@@H]1CCN1CCC(C(=O)O)CC1,-3%[174 µM],3%[70.6 µM],0%[88.5 µM],-17%[172 µM],i
CC1=C[C@@H](CNCc2ccccn2)[C@H](C(C)C)C[C@H]1Cc1nnc(-c2ccccc2)o1,?,?,-5%[88.5 µM],79µM*,i
O[C@H]1[C@H](NCc2ccc(OC(F)(F)F)cc2)[C@@H](c2cncnc2)C[C@H]1O,3%[138 µM],-1%[70.6 µM],-7%[88.5 µM],-2%[172 µM],i
Cc1ccc(C(=O)N2CCC(CCC(=O)NCCc3c[nH]c4ccccc34)CC2)cc1,?,-24%,1%,?,32µM*
O=[S+]([O-])(NC1CCN(Cc2ccc(-c3ccsc3)cc2)C1)c1cccc(C(F)(F)F)c1 (centres undefined),16µM*,·,i,28µM*,·

# Source: PubChem (National Center for Advancing Translational Sciences (NCATS))
